# Test results: the supplement of paper PMC12636033
# ± gives the standard deviation of the averaged measurements. The full ranking holds about 33,000 sequences; the median of “E-score (rank enrichment, -0.5 to 0.5)” is about -0.0075, and the highest 2% start at about 0.23. The sample as a whole holds a higher share of the highest values than the screen did.
# Test system: WT Max(13-93) synthetic (M65Nle)
# Assay: PBM 8-mer E-score (E-score (rank enrichment, -0.5 to 0.5)); higher = stronger preferential binding
# Protocol: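 Protein binding microarray (universal PBM chip covering all 10-mers in fixed probe flanks) with chemically synthesized human Max(13-93) bHLH-LZ analogs (not full-length Max) bearing noncanonical residues (hArg, Tha, Aib, Nle at 65) and aromatic Cys staples. Read-out per 8-mer (and its reverse complement): E-score (rank-based enrichment, -0.5 to 0.5) and Z-score of median probe intensity.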
row,Sequence,PBM 8-mer E-score
1,ACGTGCAC,0.391 ± 0.021
2,AATTAAGA,0.241 ± 0.057
3,TGAAGTAA,0.119 ± 0.0048
4,CTCGAATA,-0.174 ± 0.064
5,ATAAAACG,0.163 ± 0.16
6,CCATGTCA,-0.0624 ± 0.05
7,CTGTGTTA,0.0459 ± 0.023
8,GTTTAAAA,0.0508 ± 0.026
9,ATGTTAAC,0.291 ± 0.035
10,CTGGTGAA,-0.0735 ± 0.0064
11,GAAGCTCA,-0.152 ± 0.13
12,AAGGCGAT,0.0502 ± 0.11
13,CCGTTTAC,0.0331 ± 0.077
14,CTGTTAAC,-0.00712 ± 0.14
15,GGTGGAAA,0.0407 ± 0.064
16,ACAGCAGT,-0.155 ± 0.016
17,ATCCATCG,-0.21 ± 0.014
18,GATAATGA,0.125 ± 0.072
19,AAAGGCAA,0.225 ± 0.019
20,ACCGCACC,-0.0552 ± 0.13
21,TATCATGA,0.272 ± 0.0036
22,CATGATGA,0.233 ± 0.045
23,ACCATTCC,0.00607 ± 0.099
24,AAGTGGGA,0.212 ± 0.0035
25,CGTGGAAA,0.267 ± 0.071

row,Sequence,PBM 8-mer E-score
1,CGTGTATA,0.266 ± 0.0089
2,ATTATATC,0.247 ± 0.059
3,ACAATGAC,0.0383 ± 0.055
4,GAGTGGGA,-0.0159 ± 0.0035
5,TGTTAACA,0.317 ± 0.13
6,AACACGCC,0.0311 ± 0.14
7,AGTTTCAA,-0.0849 ± 0.1
8,ATTTTCTA,0.24 ± 0.019
9,ACTAGGTA,0.102 ± 0.04
10,CTGCGTGC,-0.0949 ± 0.0091
11,GACGTGAC,-0.0117 ± 0.088
12,ACTAGTAG,0.11 ± 0.088
13,CCACGAGG,0.365 ± 0.052
14,CTCCCATA,-0.0036 ± 0.067
15,ACACATAA,0.214 ± 0.066
16,AGTGCCTG,-0.101 ± 0.011
17,AAAGATAA,0.234 ± 0.029
18,GTCGGAAA,-0.0618 ± 0.062
19,AAATTATA,0.237 ± 0.0041
20,ATACGATC,-0.0258 ± 0.1
21,AACGTGTG,0.178 ± 0.016
22,ACGCGTGC,0.244 ± 0.02
23,CAAGTGGG,0.0824 ± 0.037
24,CAGGACGG,-0.162 ± 0.092
25,ATAAATAT,0.267 ± 0.0039

row,Sequence,PBM 8-mer E-score
1,AAGCACGG,0.0974 ± 0.06
2,ACATGGTC,0.319 ± 0.016
3,CTATGATA,-0.00697 ± 0.0076
4,CCCGTGTC,0.0152 ± 0.049
5,AATACCAC,0.232 ± 0.0071
6,ACGCCAGC,-0.269 ± 0.085
7,ATACAAAC,0.212 ± 0.016
8,CCATGTAG,0.14 ± 0.045
9,CCCATGGG,-0.0583 ± 0.12
10,CACTACAG,-0.123 ± 0.011
11,CATGTGCG,0.296 ± 0.028
12,CGCATGCC,0.141 ± 0.068
13,CAGGCCCC,-0.0835 ± 0.04
14,ACTTGGCT,-0.128 ± 0.062
15,ATGTGTGA,0.18 ± 0.12
16,ATGACCTC,0.0149 ± 0.085
17,ATAACACG,0.307 ± 0.0054
18,ATACTGTG,0.012 ± 0.036
19,CGTGGTAA,0.246 ± 0.1
20,AATTATCA,0.273 ± 0.083
21,CCAAACCA,0.037 ± 0.03
22,CAGTATTC,0.0983 ± 0.017
23,AATCTGTC,0.0805 ± 0.0072
24,GGCATGTA,0.135 ± 0.023
25,AATATAAA,0.26 ± 0.1

row,Sequence,PBM 8-mer E-score
1,CGTTACTA,0.108 ± 0.1
2,AGATAATG,0.241 ± 0.012
3,TGGGCACA,0.0612 ± 0.062
4,CTTTTCAC,0.241 ± 0.17
5,CTTGCAGC,-0.155 ± 0.06
6,CCATGTCC,-0.0654 ± 0.065
7,GATCTTAA,0.0118 ± 0.0058
8,GATACCAA,-0.0524 ± 0.022
9,GAAATACA,-0.0415 ± 0.044
10,ACGTCGAC,0.0127 ± 0.076
11,CGTTTTGA,-0.0368 ± 0.12
12,AATGAATT,0.128 ± 0.086
13,AGCTCGAT,-0.0955 ± 0.12
14,CGGATGAC,0.00616 ± 0.15
15,CCAACCGC,-0.126 ± 0.13
16,AAGTACAA,0.225 ± 0.15
17,CACCGCGA,-0.226 ± 0.025
18,ATATTAGC,0.124 ± 0.022
19,CAGAATAG,0.0142 ± 0.048
20,CCCATCGA,-0.073 ± 0.074
21,AGGTTTAA,0.0368 ± 0.0029
22,AAGGAGGA,-0.0623 ± 0.0073
23,ATTCAACA,0.131 ± 0.1
24,AACAAAAA,0.113 ± 0.021
25,CCCTCCCC,0.171 ± 0.15

row,Sequence,PBM 8-mer E-score
1,ATCCTAAC,0.133 ± 0.071
2,CGGAACAC,-0.0883 ± 0.0097
3,AACGCGTC,-0.0583 ± 0.0094
4,ACAAATGG,0.196 ± 0.099
5,CTTATGAA,0.0318 ± 0.11
6,CACGCGTA,0.165 ± 0.036
7,GTCGAAAC,0.079 ± 0.031
8,CTAATCAG,0.027 ± 0.0044
9,ATACCACC,0.121 ± 0.028
10,TATATGAA,0.15 ± 0.097
11,ACCGAAGC,-0.0719 ± 0.043
12,ATATGTGA,0.278 ± 0.14
13,ACGTAACT,-0.0612 ± 0.056
14,CTAACCAC,0.139 ± 0.0048
15,CACATAAC,0.108 ± 0.067
16,GACATGCC,0.167 ± 0.019
17,AGCTTCTC,0.118 ± 0.0033
18,ACAGCGTC,0.0682 ± 0.028
19,CGCTAAGC,-0.187 ± 0.092
20,GGAAGGAA,0.0471 ± 0.045
21,CGGACCTA,-0.0947 ± 0.063
22,ACAATTCA,0.0972 ± 0.033
23,AAAACAAG,0.122 ± 0.18
24,AGTATACA,0.155 ± 0.15
25,CATGCTCA,0.281 ± 0.034

row,Sequence,PBM 8-mer E-score
1,CTGTCTGA,0.00168 ± 0.0099
2,GCACGTGC,0.489 ± 0.0044
3,TGAATAAA,0.305 ± 0.013
4,AATACCAG,-0.0097 ± 0.088
5,AATATGAA,0.279 ± 0.013
6,AACGTGGA,0.153 ± 0.036
7,AAGTGGAT,-0.0604 ± 0.074
8,GCTGCAGA,-0.00761 ± 0.073
9,ACATGTCA,0.204 ± 0.057
10,AGTTAACA,0.0439 ± 0.0024
11,TGAGCTCA,-0.206 ± 0.065
12,CAAGAATA,0.13 ± 0.035
13,CATAACAG,0.125 ± 0.021
14,AAGGCATG,0.207 ± 0.081
15,GATATAAA,0.0778 ± 0.026
16,CACATGCG,0.29 ± 0.047
17,GCTCCTCC,-0.127 ± 0.14
18,GATAATCA,0.253 ± 0.14
19,AAAAATAG,0.102 ± 0.059
20,CAAGACAA,0.123 ± 0.084
21,CCGACCCG,-0.101 ± 0.18
22,CGACGTGC,-0.0266 ± 0.031
23,CAATGATC,-0.0206 ± 0.062
24,AACTATAA,0.269 ± 0.028
25,ACGCATCC,0.00574 ± 0.012

row,Sequence,PBM 8-mer E-score
1,GTATGTGA,-0.0439 ± 0.13
2,AATTCCCA,0.282 ± 0.0091
3,ATAGAGAT,0.0666 ± 0.018
4,ACGTAAAT,0.0493 ± 0.0072
5,ATATTGAA,0.114 ± 0.03
6,AGTAGCGA,-0.0978 ± 0.08
7,CTATAAAC,-0.0175 ± 0.061
8,AGGTGGGA,0.0263 ± 0.046
9,AGAAGTAA,0.154 ± 0.0017
10,AACGCGGC,-0.0617 ± 0.052
11,ACCATCCA,0.0359 ± 0.035
12,CAAATAGC,0.0495 ± 0.0037
13,CCGCCGAA,-0.156 ± 0.022
14,CACATGGC,0.343 ± 0.039
15,ATTAATGC,0.0772 ± 0.086
16,ACCATTCG,-0.0773 ± 0.11
17,ACCCAGCT,-0.00912 ± 0.022
18,CGTGTAAG,0.113 ± 0.075
19,CAAATGTG,0.152 ± 0.026
20,ATCCCTAC,0.0174 ± 0.027
21,TGTTTCAA,0.241 ± 0.011
22,ACATATAT,0.244 ± 0.04
23,GTGTGTAA,0.0936 ± 0.013
24,CTGATCCA,0.0725 ± 0.042
